BoNT-A LC inh2 = BoNT A light chain protease inhibition | multiplex microsphere protease substrate cleavage, flow cytometry | inhibition, % at 10 µM | 360,000 compounds, 0.17% hits | AID 588499; also: plate controls were buffer without enzyme for full effect and enzyme alone for no effect
MazF activator = increases E. coli MazEF RNase cleavage of RNA | 350,000 compounds, 0.32% hits | P0AE70 | FAM/BHQ RNA-DNA oligo cleavage fluorescence, 5 h | activation, % at 20 µM; in the data active = activation above about 50%
BoNT-F LC inh = BoNT F light chain protease inhibition; inhibition, % at 10 µM; 360,000 compounds, 0.22% hits; Multiplex microsphere protease cleavage assay, flow cytometry; AID 588497; in the data active = inhibition above about 35%, passing the limit was not always enough; inconclusive = no clear call, values can overlap the other calls; also: plate controls were buffer without enzyme for full effect and enzyme alone for no effect
Autofluor counter = compound fluorescence in toxin protease inhibitor counterscreen; compound autofluorescence counterscreen, microsphere flow cytometry; hits give high values; fluorescence intensity (no concentration beside the values); 360,000 compounds, 3.1% hits; in the data active = fluorescence intensity above about 16000; inconclusive = no clear call, values can overlap the other calls
Anthrax LF inh2 = anthrax lethal factor protease inhibition; multiplex microsphere protease cleavage assay, LF; inhibition, % at 10 µM; 360,000 compounds, 0.12% hits; AID 588501; also: plate controls were buffer without enzyme for full effect and enzyme alone for no effect
* marks the source's active call; other numbers are inactive results; u = inconclusive; x = no result given. An excerpt weighted towards active compounds, which were near 3.6% of everything screened. Rule as the data show it, unless noted: active = inhibition above about 30%; inconclusive = no clear call, values can overlap the other calls; inactive = below that.

SMILES | BoNT-A LC inh2 | MazF activator | BoNT-F LC inh | Autofluor counter | Anthrax LF inh2
O=C1N/C(=C\c2ccsc2)C(=O)N1Cc1ccc(F)cc1 | 0.7 | 7.1 | 0.7 | 7360 | -0.1
CC1(C(=O)NC2CCCC2)CCC(=O)N1Cc1ccc2c(c1)OCO2 (stereo not given) | -4.4 | 3.5 | -6.9 | 25159* | -3.0
CCOC(=O)C1CCCN(Cc2ccccc2OCC)C1 (stereo not given) | 2.7 | -1.1 | 0.3 | 19086* | -4.1
Nc1ccc(C(O)(C(F)(F)F)C(F)(F)F)cc1 | -0.2 | 4.3 | -0.1 | 16402* | 0.4
COC(=O)c1ccc(CSc2ncn[nH]2)o1 | u | 7.1 | -3.2 | 20355* | 1.5
Nc1nc(CSc2ncn(-c3ccccc3)n2)cs1 | 3.6 | 5.5 | 4.8 | 22447* | 0.9
COc1cccc2cc(C(=O)NCC3CCCO3)c(=O)oc12 (stereo not given) | -0.9 | 0.4 | -5.2 | 3351 | -1.5
Cc1ccc(S(=O)(=O)NCCNC(=O)N2CCOCC2)cc1 | -1.8 | 2.9 | -1.2 | 21580* | -0.4
CN1\C(=C/C=C/C=C/C=[N+](C)C)C(C)(C)c2ccccc21 | u | 477.0* | u | 3486 | u
O=S(=O)(c1ccc(F)cc1)N1CCCC(c2nc(-c3ccc(F)cc3)no2)C1 (stereo not given) | -1.0 | -2.2 | -14.7 | 3995 | -3.0
COc1ccc(CN2C(=O)CCC2(C)C(=O)NC2CCCCCC2)cc1 (stereo not given) | -1.9 | 11.0 | 0.6 | 23241* | -3.0
Cc1ccc(S(=O)(=O)NN)c(C)c1N1CCCC1=O | -0.5 | 164.7* | 2.8 | 4740 | -7.8
CCOC(=O)N1CCN(Cc2nc3c(c(=O)n(C)c(=O)n3C)n2CCCc2ccccc2)CC1 | 1.5 | -16.5 | 2.6 | 20078* | -3.4
CC(=O)NC(Cc1ccc(F)cc1)C(=O)N1CCN(C(=O)NCc2ccccc2)CC1 (stereo not given) | -0.9 | 0.6 | -1.2 | 20125* | -5.9
COc1ccccc1N1CCN(Cc2cccc(OC)c2OC)CC1 | 0.4 | -1.2 | 5.6 | 5575 | 5.1
c1ccc(-c2ccccc2OCCCCn2ccnc2)cc1 | 0.5 | 2.5 | u | 3446 | 21.9
CC(=O)c1c(N2CCN(Cc3ccccc3)CC2)nc(=S)n(Cc2ccccc2)c1C | 41.9* | -9.8 | -10.6 | 4562 | 8.1
CCOC(=O)C1CCCN(C(=O)Cc2c(F)cccc2Cl)C1 (stereo not given) | -1.0 | 0.5 | -0.2 | 12928 | 1.1
COCCOC(=O)C1=C(C)N=C2SCCC(=O)N2C1c1ccc(C(=O)OC)cc1 (stereo not given) | 0.3 | 5.9 | -10.2 | 3273 | 1.2
CN1CCN(C(c2ccc(Br)cc2)c2cc(Cl)c3cccnc3c2O)CC1 (stereo not given) | 1.3 | -46.3 | -8.7 | 4855 | -2.7
CC1(C(=O)NS(=O)(=O)C2CC2)CCN(C(=O)c2c(F)cccc2F)C1 (stereo not given) | 0.0 | x | -2.8 | 3366 | -1.2
Cc1ccc(Nc2nc(N)nc(CN3CCN(c4ccccc4)CC3)n2)cc1Cl | u | -3.1 | -0.4 | 21461* | -6.1
CC1(C(=O)Nc2ccc3c(c2)OCO3)CCN1C(=O)Cc1ccc(-c2ccccc2)cc1 (stereo not given) | -0.3 | x | -0.4 | 3667 | -6.9
CCOc1cc(C(=O)OCC(=O)c2c(N)n(C)c(=O)n(C)c2=O)cc(OCC)c1OCC | 1.0 | -1.8 | 2.0 | 22161* | 2.2
CN(C)c1ccc(N=Cc2ccco2)cc1 | 7.7 | 7.9 | -23.3 | 20149* | -10.4
SMILES | BoNT-A LC inh2 | MazF activator | BoNT-F LC inh | Autofluor counter | Anthrax LF inh2
C[C@@H]1CN([C@H](C)CO)C(=O)CCCn2nncc2CO[C@@H]1CN(C)S(=O)(=O)c1ccc(F)cc1 | -0.2 | 4.9 | 0.7 | 4067 | -3.7
CC(NC(=O)C(Cc1ccccc1)NC(=O)c1ccccc1)C(=O)O (stereo not given) | u | 1.8 | -1.2 | 22982* | -0.8
O=C(O)c1ccc(Cl)c(S(=O)(=O)NCc2cccnc2)c1 | -0.8 | -14.2 | -0.1 | 3280 | -2.5
CC(C)CCN1C(=O)CCC1(C)C(=O)NC1CCCCCC1 (stereo not given) | 0.0 | 6.1 | -0.9 | 9546 | 1.2
CC[N+]1(C)CCC(O)(c2ccc(OC)cc2)C(C(=O)c2ccc(OC)cc2)C1 (stereo not given) | 0.5 | 3.6 | -6.3 | 3662 | -5.6
Cc1c(C(=O)Nc2ccc(F)cc2)oc2ccc(S(=O)(=O)N3CCC4(CC3)OCCO4)cc12 | 3.9 | 3.5 | 4.7 | 21736* | -1.0
CCOc1cccc(=O)c2c(C)n(Cc3ccccc3)c(C)c12 | 0.9 | -1.0 | -0.1 | 2265 | -2.1
CCOC(=O)C1CCN(C(=O)Cc2c(F)cccc2Cl)CC1 | 0.3 | -1.3 | 1.2 | 10285 | 1.9
CCCCNC(=O)CC(C(=O)N1CCc2ccccc21)n1ccnc1 (stereo not given) | -0.4 | 1.2 | 3.6 | 8295 | 2.0
S=c1[nH]nc(-c2cc(-c3ccccc3)n[nH]2)n1/N=C/C(Br)=C/c1ccccc1 | -2.8 | -22.3 | u | u | -0.6

Screens from PubChem.
